From the supplement of paper PMC10849652
Of roughly 8,800 targets only a part is listed; those with a hit were picked by preference. About 0.5% of all pairs of compound and target were hits.

How the values were obtained:
Assay in all cases: log2 fold change, soluble protein after heating vs DMSO (PISA); higher = thermal stabilisation; K562 lysate, 10 uM; active = over 0.2 and 3.5 SD of the protein, either way, in both replicates (recomputed)
[1] = compound: CN1CC[C@H](c2c(O)cc(O)c3c(=O)cc(-c4ccccc4Cl)oc23)[C@H](O)C1 [alvocidib]
Procedure, shortened: (§1)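 Thermal stability, expressed as log-two fold change relative to solvent controls, is given from duplicates. Crude K562 extract in PBS pH 7.4 with 1 mM MgCl2, at 1 mg/mL protein, was treated with 10 μM compound for 30 min and heated in aliquots for 3 min across 48°C-58°C. After pooling, adjustment to 0.5% NP-40 at 4°C and centrifugation at 21,000xg for 90 min, supernatant protein was measured by TMTpro 16plex LC-MS/MS with channel sums equalised.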

[2] = compound: CN1CCc2c(c3ccccc3n2Cc2ccc(C(=O)NO)cc2)C1 [Tubastatin A]
Procedure, shortened: as §1

[3] = compound: CNC(=O)C1=CC=CC=C1NC2=NC(=NC=C2Cl)NC3=C(C=C(C=C3)N4CCOCC4)OC
Procedure, shortened: as §1

[4] = compound: CNC(=O)c1ccc(Nc2ncc(C(F)(F)F)c(NCc3nccnc3N(C)S(C)(=O)=O)n2)cc1 [defactinib]
Procedure, shortened: as §1

[5] = compound: CNc1nc(-c2ccc3c(N)n[nH]c3c2)cc(N2C[C@@H](C(=O)NC3CCCCC3)CC[C@H]2C)n1
Procedure, shortened: as §1

[6] = compound: COC(=O)N[C@@H](C)CNc1nccc(-c2cn(C(C)C)nc2-c2cc(Cl)cc(NS(C)(=O)=O)c2F)n1 [encorafenib]
Procedure, shortened: as §1

[7] = compound: COC(=O)[C@H](CCSC)NC(=O)C1=C(C=C(C=C1)NC[C@H](CS)N)C2=CC=CC=C2
Procedure, shortened: as §1

[8] = compound: COc1cc(Nc2ncc3c(n2)-c2ccc(Cl)cc2C(c2c(F)cccc2OC)=NC3)ccc1C(=O)O [alisertib]
Procedure, shortened: as §1

[9] = compound: COc1cc2nc(-c3cc(F)ccc3O)nc(N[C@@H]3CNC[C@H]3C(C)(C)O)c2cc1OC
Procedure, shortened: as §1

[10] = compound: COc1cc2ncnc(Nc3ccc(F)c(Cl)c3)c2cc1OCCCN1CCOCC1 [gefitinib]
Procedure, shortened: as §1

Measured: log2 fold change

LBR (UniProt Q14739)
inactive: [1] 0.072 | [2] 0.025 | [3] -0.063 | [4] 0.04 | [5] -0.002 | [6] -0.021 | [7] 0.027 | [8] 0.071 | [9] 0.001 | [10] -0.094

MPDZ (UniProt O75970)
inactive: [1] 0.028 | [2] 0.117 | [3] 0.236 | [4] 0.053 | [5] 0.099 | [6] -0.091 | [7] -0.032 | [8] -0.167 | [9] -0.114 | [10] 0.228

LUC7L (UniProt Q9NQ29)
UniProt Q9NQ29, sequence (Q9NQ29 whole entry, looked up): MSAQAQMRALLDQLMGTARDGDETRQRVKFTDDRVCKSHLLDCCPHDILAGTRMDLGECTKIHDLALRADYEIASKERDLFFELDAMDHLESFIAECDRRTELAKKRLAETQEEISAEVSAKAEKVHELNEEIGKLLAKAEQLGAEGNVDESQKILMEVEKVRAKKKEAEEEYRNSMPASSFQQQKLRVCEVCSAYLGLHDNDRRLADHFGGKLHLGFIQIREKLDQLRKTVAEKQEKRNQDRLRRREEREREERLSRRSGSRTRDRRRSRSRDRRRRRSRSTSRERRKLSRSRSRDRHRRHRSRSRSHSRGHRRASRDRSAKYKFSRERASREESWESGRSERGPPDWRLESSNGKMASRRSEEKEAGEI
inactive: [2] 0.015 | [3] -0.117 | [4] -0.075 | [5] 0.002 | [6] 0.065 | [7] -0.039 | [8] 0.033 | [9] 0.01 | [10] 0.037
active: [1] -0.259

MAP2K5 (UniProt Q13163)
inactive: [1] 0.067 | [2] -0.033 | [3] 0.086 | [4] -0.026 | [5] 0.329 | [6] 0.149 | [7] -0.15 | [8] -0.016 | [9] 0.054 | [10] 0.155

KIFC1 (UniProt Q9BW19)
inactive: [1] -0.022 | [2] -0.15 | [3] -0.013 | [4] -0.003 | [5] 0.024 | [6] -0.03 | [7] 0.14 | [8] 0.011 | [9] 0.008 | [10] -0.01

MECR (UniProt Q9BV79)
UniProt Q9BV79, sequence (Q9BV79 whole entry, looked up): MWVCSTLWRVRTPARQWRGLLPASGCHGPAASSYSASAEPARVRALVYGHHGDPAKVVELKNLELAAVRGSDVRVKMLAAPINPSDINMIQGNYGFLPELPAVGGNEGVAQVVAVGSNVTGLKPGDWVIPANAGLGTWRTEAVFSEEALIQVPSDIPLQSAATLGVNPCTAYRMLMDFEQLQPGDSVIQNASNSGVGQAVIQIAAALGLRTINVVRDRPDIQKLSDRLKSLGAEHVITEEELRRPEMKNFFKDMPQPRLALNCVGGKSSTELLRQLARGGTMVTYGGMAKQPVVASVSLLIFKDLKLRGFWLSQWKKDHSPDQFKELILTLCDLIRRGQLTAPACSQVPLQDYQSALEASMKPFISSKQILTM
inactive: [1] 0.018 | [2] 0.014 | [3] 0.01 | [4] 0.007 | [5] 0.053 | [6] -0.06 | [7] 0.049 | [8] 0 | [9] 0.04 | [10] -0.011

MORC2 (UniProt Q9Y6X9)
inactive: [1] 0.018 | [2] -0.095 | [3] 0 | [4] 0.013 | [5] -0.012 | [6] 0.02 | [7] 0.025 | [8] 0.001 | [9] -0.008 | [10] -0.02

MLXIP (UniProt Q9HAP2)
UniProt Q9HAP2, sequence (Q9HAP2 whole entry, looked up): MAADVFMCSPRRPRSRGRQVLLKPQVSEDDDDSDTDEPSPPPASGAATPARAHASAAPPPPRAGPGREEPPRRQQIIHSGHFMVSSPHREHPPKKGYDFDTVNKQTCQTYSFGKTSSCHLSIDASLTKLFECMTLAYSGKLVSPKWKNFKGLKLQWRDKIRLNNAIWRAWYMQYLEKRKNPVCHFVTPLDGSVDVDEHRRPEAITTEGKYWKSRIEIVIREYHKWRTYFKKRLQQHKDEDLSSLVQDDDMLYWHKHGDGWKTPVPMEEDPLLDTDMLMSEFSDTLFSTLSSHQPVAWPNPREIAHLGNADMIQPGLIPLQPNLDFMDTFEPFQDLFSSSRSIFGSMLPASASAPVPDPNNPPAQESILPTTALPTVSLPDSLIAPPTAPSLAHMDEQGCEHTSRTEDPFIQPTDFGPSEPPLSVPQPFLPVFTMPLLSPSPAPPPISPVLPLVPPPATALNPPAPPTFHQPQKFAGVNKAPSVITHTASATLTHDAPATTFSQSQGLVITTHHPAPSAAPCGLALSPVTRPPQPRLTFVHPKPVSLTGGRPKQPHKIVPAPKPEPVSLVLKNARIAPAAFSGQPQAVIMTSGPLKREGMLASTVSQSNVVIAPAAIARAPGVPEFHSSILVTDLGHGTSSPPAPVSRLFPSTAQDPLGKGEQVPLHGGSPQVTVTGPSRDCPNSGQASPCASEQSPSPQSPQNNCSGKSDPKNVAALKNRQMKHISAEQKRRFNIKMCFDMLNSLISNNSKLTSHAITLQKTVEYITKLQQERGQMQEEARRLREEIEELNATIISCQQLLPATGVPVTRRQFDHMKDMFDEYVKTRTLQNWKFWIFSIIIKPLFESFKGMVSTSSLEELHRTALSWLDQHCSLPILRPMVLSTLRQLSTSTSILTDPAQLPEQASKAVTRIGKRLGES
inactive: [1] -0.035 | [2] -0.016 | [3] -0.049 | [4] -0.029 | [5] -0.017 | [6] 0.027 | [7] -0.016 | [8] 0.002 | [9] -0.051 | [10] -0.047

KIF4B (UniProt Q2VIQ3)
inactive: [1] -0.01 | [3] 0.024 | [4] 0.008 | [5] -0.039 | [6] 0.034 | [7] 0.146 | [8] -0.018 | [9] -0.006 | [10] -0.018
active: [2] -0.207

MRPL12 (UniProt P52815)
inactive: [1] 0.066 | [2] 0.117 | [3] 0.06 | [4] 0.096 | [5] 0.037 | [6] 0.003 | [7] -0.079 | [8] 0.115 | [9] -0.01 | [10] -0.153

MED17 (UniProt Q9NVC6)
inactive: [1] -0.001 | [2] -0.093 | [3] 0.025 | [4] -0.035 | [5] -0.019 | [6] 0.03 | [7] -0.017 | [8] -0.012 | [9] 0.023 | [10] -0.015

KNSTRN (UniProt Q9Y448)
inactive: [1] 0.001 | [2] -0.062 | [3] 0.038 | [4] -0.029 | [5] 0.053 | [6] 0.074 | [8] 0.043 | [9] -0.016 | [10] -0.022
active: [7] -0.264

KIF2C (UniProt Q99661)
inactive: [1] 0.011 | [2] -0.18 | [3] -0.006 | [4] 0.018 | [5] 0.002 | [6] 0.004 | [7] 0.096 | [8] -0.006 | [9] 0.001 | [10] -0.014

KNOP1 (UniProt Q1ED39)
UniProt Q1ED39, sequence (Q1ED39 whole entry, looked up): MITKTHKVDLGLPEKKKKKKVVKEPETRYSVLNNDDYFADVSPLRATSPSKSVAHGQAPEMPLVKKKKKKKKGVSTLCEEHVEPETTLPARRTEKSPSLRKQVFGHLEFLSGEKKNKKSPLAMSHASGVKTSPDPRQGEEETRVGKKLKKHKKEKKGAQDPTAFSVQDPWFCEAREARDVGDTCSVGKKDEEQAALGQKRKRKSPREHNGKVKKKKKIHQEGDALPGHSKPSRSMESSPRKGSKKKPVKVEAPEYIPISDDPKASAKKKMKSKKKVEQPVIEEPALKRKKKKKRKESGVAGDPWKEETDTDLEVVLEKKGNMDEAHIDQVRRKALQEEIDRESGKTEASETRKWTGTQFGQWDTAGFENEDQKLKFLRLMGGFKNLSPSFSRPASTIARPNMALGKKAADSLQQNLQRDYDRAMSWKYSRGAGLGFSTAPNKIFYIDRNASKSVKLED
inactive: [1] -0.004 | [2] 0.151 | [3] 0.062 | [5] 0.337 | [6] -0.023 | [7] 0.022 | [8] -0.065 | [9] 0.097 | [10] -0.03
active: [4] 0.413

LYSMD3 (UniProt Q7Z3D4)
inactive: [1] -0.001 | [2] 0.127 | [3] -0.045 | [4] -0.062 | [5] 0.092 | [6] 0.031 | [7] -0.124 | [8] 0.001 | [9] 0.112 | [10] 0.254

KIF22 (UniProt Q14807)
inactive: [1] -0.121 | [2] 0.099 | [3] -0.059 | [4] 0.175 | [5] 0.137 | [6] 0.012 | [7] -0.017 | [8] 0.011 | [9] 0.171 | [10] -0.013

MED14 (UniProt O60244)
inactive: [1] -0.017 | [2] -0.068 | [3] 0.051 | [4] -0.008 | [5] 0.015 | [6] 0.012 | [7] 0.003 | [8] -0.028 | [9] -0.018 | [10] 0.001

LZTS1 (UniProt Q9Y250)
inactive: [1] 0.054 | [2] 0.326 | [3] -0.037 | [4] -0.101 | [5] 0.709 | [6] -0.071 | [7] 0.001 | [8] -0.022 | [9] 0.129 | [10] -0.08

KIF15 (UniProt Q9NS87)
inactive: [1] -0.002 | [2] -0.058 | [3] 0.006 | [4] -0.011 | [5] 0.006 | [6] 0.01 | [7] 0.121 | [8] -0.013 | [9] -0.014 | [10] 0.003

MAP2K7 isoform 4 (UniProt O14733)
UniProt O14733, sequence (O14733 whole entry, looked up): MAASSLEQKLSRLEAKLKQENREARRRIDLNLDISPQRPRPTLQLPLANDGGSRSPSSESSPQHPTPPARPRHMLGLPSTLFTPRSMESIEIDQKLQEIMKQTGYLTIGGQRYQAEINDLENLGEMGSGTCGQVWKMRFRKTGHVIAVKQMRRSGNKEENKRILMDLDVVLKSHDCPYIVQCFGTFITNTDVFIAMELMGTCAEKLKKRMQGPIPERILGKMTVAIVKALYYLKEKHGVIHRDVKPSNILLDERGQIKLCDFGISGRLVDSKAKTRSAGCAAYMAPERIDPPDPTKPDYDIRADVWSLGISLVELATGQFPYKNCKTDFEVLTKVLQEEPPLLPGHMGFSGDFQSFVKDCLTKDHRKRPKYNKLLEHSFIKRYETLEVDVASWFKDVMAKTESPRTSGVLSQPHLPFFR
inactive: [1] 0.023 | [2] -0.15 | [3] 0.023 | [4] -0.035 | [5] 0.036 | [6] -0.059 | [7] 0.177 | [8] 0.006 | [9] -0.009 | [10] -0.08

LSS (UniProt P48449)
inactive: [1] -0.011 | [2] 0.021 | [3] -0.03 | [4] -0.026 | [5] 0.021 | [6] 0.031 | [7] 0.02 | [8] 0.011 | [9] 0.032 | [10] 0.055

MAPKAPK5 (UniProt Q8IW41)
inactive: [1] 0.055 | [2] 0 | [3] 0.006 | [4] 0.003 | [5] -0.089 | [6] -0.074 | [7] -0.125 | [8] -0.006 | [9] 0.01 | [10] 0.019

LIG4 (UniProt P49917)
active: [7] 0.415
inactive: [1] 0.02 | [2] -0.025 | [3] -0.04 | [4] 0.063 | [5] 0.005 | [6] 0.048 | [8] -0.049 | [9] -0.096 | [10] -0.069

MCU (UniProt Q8NE86)
inactive: [1] 0.011 | [2] 0.045 | [3] 0.026 | [4] 0.037 | [5] -0.067 | [6] 0.016 | [7] -0.035 | [8] 0.01 | [9] -0.063 | [10] -0.091

LYAR (UniProt Q9NX58)
inactive: [1] 0.072 | [2] 0.018 | [3] 0.006 | [4] 0.014 | [5] -0.002 | [6] -0.005 | [7] 0.021 | [8] 0.005 | [9] -0.001 | [10] -0.043

MAPK14 (UniProt Q16539)
UniProt Q16539, sequence (Q16539 whole entry, looked up): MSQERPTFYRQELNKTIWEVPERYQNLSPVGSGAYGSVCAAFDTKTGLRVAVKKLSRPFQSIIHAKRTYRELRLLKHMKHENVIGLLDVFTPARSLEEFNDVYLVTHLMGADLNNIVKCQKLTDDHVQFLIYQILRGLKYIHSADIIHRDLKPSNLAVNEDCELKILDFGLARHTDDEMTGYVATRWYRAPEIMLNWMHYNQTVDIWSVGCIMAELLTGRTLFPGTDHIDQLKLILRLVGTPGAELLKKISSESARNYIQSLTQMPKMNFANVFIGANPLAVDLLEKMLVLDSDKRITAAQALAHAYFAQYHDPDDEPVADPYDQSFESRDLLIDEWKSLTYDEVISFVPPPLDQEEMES
inactive: [1] 0.007 | [2] -0.203 | [3] 0.38 | [4] -0.053 | [5] -0.043 | [6] 0.488 | [7] 0.314 | [8] -0.144 | [9] 0.011 | [10] 0.295

LZTR1 (UniProt Q8N653)
UniProt Q8N653, sequence (Q8N653 whole entry, looked up): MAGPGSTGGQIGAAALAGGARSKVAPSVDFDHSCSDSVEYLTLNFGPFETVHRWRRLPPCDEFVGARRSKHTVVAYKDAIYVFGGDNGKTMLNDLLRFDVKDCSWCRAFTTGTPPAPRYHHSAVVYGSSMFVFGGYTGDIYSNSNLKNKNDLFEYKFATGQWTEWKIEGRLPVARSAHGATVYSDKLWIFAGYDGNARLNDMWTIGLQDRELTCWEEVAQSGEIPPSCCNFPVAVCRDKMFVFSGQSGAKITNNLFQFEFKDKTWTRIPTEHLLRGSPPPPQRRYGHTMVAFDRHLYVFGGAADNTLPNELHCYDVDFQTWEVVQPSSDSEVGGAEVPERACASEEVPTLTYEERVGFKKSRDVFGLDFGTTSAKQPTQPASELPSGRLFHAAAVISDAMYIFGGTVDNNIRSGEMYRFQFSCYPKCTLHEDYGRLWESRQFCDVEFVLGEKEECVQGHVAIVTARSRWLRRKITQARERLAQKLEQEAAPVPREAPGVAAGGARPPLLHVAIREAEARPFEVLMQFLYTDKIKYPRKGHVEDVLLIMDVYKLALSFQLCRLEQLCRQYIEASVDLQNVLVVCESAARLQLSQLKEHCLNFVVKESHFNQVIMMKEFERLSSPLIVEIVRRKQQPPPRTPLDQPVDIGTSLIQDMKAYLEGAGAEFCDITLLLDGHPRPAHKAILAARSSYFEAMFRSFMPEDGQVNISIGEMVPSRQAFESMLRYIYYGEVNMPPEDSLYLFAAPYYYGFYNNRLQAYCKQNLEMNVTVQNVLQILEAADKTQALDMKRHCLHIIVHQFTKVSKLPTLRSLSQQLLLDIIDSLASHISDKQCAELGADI
inactive: [1] 0.178 | [2] -0.168 | [3] -0.001 | [4] -0.036 | [5] -0.012 | [6] -0.039 | [7] 0.174 | [8] -0.047 | [9] 0.137 | [10] 0.091

KRR1 (UniProt Q13601)
UniProt Q13601, sequence (Q13601 whole entry, looked up): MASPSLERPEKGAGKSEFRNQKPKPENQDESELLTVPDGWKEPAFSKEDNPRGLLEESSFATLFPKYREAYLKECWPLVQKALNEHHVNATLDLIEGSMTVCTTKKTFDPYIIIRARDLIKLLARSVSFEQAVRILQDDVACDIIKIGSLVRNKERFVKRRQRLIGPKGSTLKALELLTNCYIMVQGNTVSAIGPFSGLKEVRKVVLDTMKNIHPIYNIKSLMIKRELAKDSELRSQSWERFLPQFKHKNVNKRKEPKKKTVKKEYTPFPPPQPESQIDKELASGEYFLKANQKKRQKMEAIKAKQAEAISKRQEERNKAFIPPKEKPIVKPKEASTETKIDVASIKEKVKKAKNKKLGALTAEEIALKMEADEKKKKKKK
inactive: [1] 0.028 | [2] -0.033 | [3] -0.054 | [4] 0.01 | [5] -0.005 | [6] 0.092 | [7] 0.023 | [8] 0.032 | [9] 0.046 | [10] -0.014

LIMS1 isoform 3 (UniProt P48059)
inactive: [1] -0.014 | [2] 0.034 | [3] 0.017 | [4] 0.048 | [5] 0.02 | [6] 0.004 | [7] -0.118 | [8] 0.011 | [9] -0.003 | [10] -0.097

MPP5 (UniProt Q8N3R9)
UniProt Q8N3R9, sequence (Q8N3R9 whole entry, looked up): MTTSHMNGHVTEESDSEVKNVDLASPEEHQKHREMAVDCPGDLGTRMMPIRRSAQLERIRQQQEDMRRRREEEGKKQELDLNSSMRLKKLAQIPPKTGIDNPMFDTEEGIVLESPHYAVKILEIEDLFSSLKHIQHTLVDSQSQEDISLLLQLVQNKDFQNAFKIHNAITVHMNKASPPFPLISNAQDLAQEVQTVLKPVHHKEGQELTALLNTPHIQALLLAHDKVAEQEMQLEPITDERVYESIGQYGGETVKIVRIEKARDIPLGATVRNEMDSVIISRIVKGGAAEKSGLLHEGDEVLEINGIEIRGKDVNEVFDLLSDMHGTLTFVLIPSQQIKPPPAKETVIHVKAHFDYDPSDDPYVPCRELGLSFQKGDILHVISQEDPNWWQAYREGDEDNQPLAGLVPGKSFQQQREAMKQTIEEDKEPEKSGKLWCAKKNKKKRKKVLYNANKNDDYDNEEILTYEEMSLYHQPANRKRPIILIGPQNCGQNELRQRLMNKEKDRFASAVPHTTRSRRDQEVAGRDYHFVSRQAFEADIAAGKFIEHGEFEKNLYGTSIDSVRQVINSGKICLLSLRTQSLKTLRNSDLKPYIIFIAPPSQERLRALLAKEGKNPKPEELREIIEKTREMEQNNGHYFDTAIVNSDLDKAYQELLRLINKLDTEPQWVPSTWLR
inactive: [1] 0.066 | [2] -0.08 | [3] -0.051 | [4] 0.034 | [5] 0.045 | [6] 0.073 | [7] 0.114 | [8] -0.217 | [10] -0.139

KPNA2 (UniProt P52292)
inactive: [1] 0.018 | [2] -0.083 | [3] -0.012 | [4] 0.012 | [5] -0.013 | [6] -0.005 | [7] 0.122 | [8] 0.008 | [9] -0.017 | [10] 0.003

LTN1 isoform 3 (UniProt O94822)
inactive: [1] 0.016 | [2] -0.259 | [3] -0.014 | [4] -0.009 | [5] -0.063 | [6] 0.034 | [7] -0.072 | [8] 0.017 | [9] 0.035 | [10] -0.021
